Source: PubChem BioAssay (Tox21)
Results filed as inconclusive are left out. Calls of active or inactive are those of the source. Unless noted, the call rests on the fitted dose curve.

Assays:
[1] = Nuclear factor erythroid 2-related factor 2/antioxidant responsive element (Nrf2/ARE) small molecule agonists: qHTS cell viability counter screen in human keratinocytes (AID 1919968; active means well fitted curve in the direction sought with a large enough effect in the repeat runs; an effect the other way counts as inactive or inconclusive; further: nearly all actives have a fitted effect of over 55% in size)
Outline: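 Fluorescence read-out from CellTiter-Fluor after 1 h at 37 C. Wells held HaCaT-derived ARE-luciferase reporter cells (1,500/well) treated 23 h with DMSO-dissolved compounds. Run in the same wells as the luciferase agonist read.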

[2] = Nuclear factor erythroid 2-related factor 2/antioxidant responsive element (Nrf2/ARE) small molecule agonists: luciferase reporter gene qHTS assay in human keratinocytes (AID 1919969); further: nearly all actives have a fitted effect of over 35% in size; further: potency means the concentration at half of the fitted maximal effect
[3] = molecular target: Gonadotropin-releasing hormone receptor (Homo sapiens) (UniProt P30968); experiment: Human gonadotropin-releasing hormone receptor (GnRHR) small molecule agonists, calcium flux assay in GnRHR-HEK293 cells (AID 1920063); further: nearly all actives have a fitted effect of over 35% in size
Outline: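 Calcium-dye fluorescence, Ex/Em=480/540, recorded every 1 sec over 3 min after compound addition to GnRHR-HEK293 cells. Cells had been seeded 18 hours earlier and dye-loaded for 1 hour at 37 C. Fifteen concentrations, triplicates.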

[4] = molecular target: KiSS-1 receptor (Homo sapiens) (UniProt Q969F8); experiment: Human kisspeptin (KISS1R) small molecule agonists, calcium flux assay in KISS1R-HEK293 cells (AID 1920064; active means well fitted curve in the direction sought with a large enough effect in the repeat runs; an effect the other way counts as inactive or inconclusive)
Outline: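 Calcium flux read-out: kinetic fluorescence at Ex/Em=480/540, 1 s intervals over 3 min, after pin-tool compound addition to dye-loaded KISS1R-HEK293 cells. Fifteen concentrations, triplicates.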

[5] = G protein-coupled receptor (GPCR) small molecule agonists, calcium flux assay: HEK293 wild type cell line counter screen (AID 1920065)
Outline: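 Agonist mode; 18 h seeding at 37 C, 1 h dye load at 37 C; compounds pinned from DMSO, ATP as positive control; kinetic fluorescence 480/540 nm, 3 min, 1 s reads; 15 concentrations, triplicate.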

[6] = p53 small molecule agonists, cell-based qHTS assay with human liver microsomes (AID 1963577);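 further: p53 response element beta-lactamase reporter cells with liver microsomes plus NADPH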
Outline: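 With metabolic activation: human liver microsomes (0.5 mg/mL final) plus NADPH (0.5 mg/mL final) added alongside compounds to p53RE-bla cells; 16 h 37 C exposure; beta-lactamase read by LiveBLAzer fluorescence.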

[7] = p53 small molecule agonists, cell-based qHTS assay with rat liver microsomes (AID 1963578)
Outline: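 Metabolic activation by rat liver microsomes and NADPH, each 0.5 mg/mL final, added right after compounds to p53RE-bla reporter cells (4,000/well, plated 5 h earlier). 16 h at 37 C, then LiveBLAzer substrate for 2 h at room temperature in the dark; fluorescence read-out.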

[8] = p53 small molecule agonists, cell-based qHTS assay with human liver microsomes: qHTS cell viability counter screen (AID 1963579); further: nearly all actives have a fitted effect of over 45% in size
Outline: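 Metabolic activation used human liver microsomes and NADPH, both 0.5 mg/mL final, over 16 hours at 37 C on p53RE-bla cells (4,000/well). Cytotoxicity measured by CellTiter-Glo luminescence, 30 min at room temperature.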

[9] = p53 small molecule agonists, cell-based qHTS assay with rat liver microsomes: qHTS cell viability counter screen (AID 1963580); further: nearly all actives have a fitted effect of over 45% in size
Outline: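 Rat liver microsome (0.5 mg/mL final) and NADPH (0.5 mg/mL final) co-incubation with compounds for 16 h at 37 C on HCT-116 p53RE-bla cells; cytotoxicity taken from intracellular ATP luminescence.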

[10] = p53 small molecule agonists, cell-based qHTS assay: qHTS cell viability counter screen (AID 1963581); further: nearly all actives have a fitted effect of over 45% in size
Outline: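 Cytotoxicity read-out: ATP-based luminescence (CellTiter-Glo, 30 min RT) measured in the same wells as the p53 reporter assay, HCT-116 p53RE-bla cells, 16 h compound exposure at 37 C.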

[11] = p53 small molecule agonists, cell-based qHTS assay (AID 1963582; active means well fitted activation curve with a large enough effect in the signal ratio in the repeat runs, not every such curve was filed as active; the % refers to the signal ratio)
Outline: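 Fluorescence intensity read-out of a beta-lactamase reporter under a p53 response element. Cells were exposed to DMSO-dissolved compounds for 16 h at 37 C, then developed with FRET substrate for 2 h at RT.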

[12] = molecular target: 5-hydroxytryptamine receptor 2A (Homo sapiens) (UniProt P28223); experiment: 5-hydroxytryptamine receptor 2A (HTR2A) small molecule antagonists, cell-based qHTS assay (AID 1963586); further: nearly all actives have a fitted effect of over 45% in size
Outline: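 CHO cells stably expressing human HTR2A were plated for 18 h at 37 C, then loaded with calcium dye for 1 h. Compounds were preincubated 5 min at room temperature before DOI (4 nM solution) was added. Kinetic fluorescence was read for 3 min.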

[13] = molecular target: 5-hydroxytryptamine receptor 2A (Homo sapiens) (UniProt P28223); experiment: 5-hydroxytryptamine receptor 2A (HTR2A) small molecule agonists, cell-based qHTS assay (AID 1963587); further: nearly all actives have a fitted effect of over 30% in size
Outline: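 Kinetic calcium-flux fluorescence (2 min, 1 sec intervals) after compound addition in agonist mode. HTR2A-CHO cells were cultured 18 h, then dye-loaded 1 h at 37 C.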

[14] = molecular target: Muscarinic acetylcholine receptor M1 (Homo sapiens) (UniProt P11229); experiment: Cholinergic receptor muscarinic 1 (CHRM1) small molecule antagonists, cell-based qHTS assay (AID 1963588); further: nearly all actives have a fitted effect of over 40% in size
Outline: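 Compounds were tested at 15 concentrations in three independent runs. Dye-loaded CHRM1-CHO cells were exposed 5 min at room temperature before stimulation by acetylcholine added at 50nM. Intracellular calcium was read kinetically on FDSS for 3 min.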

[15] = molecular target: Muscarinic acetylcholine receptor M1 (Homo sapiens) (UniProt P11229); experiment: Cholinergic receptor muscarinic 1 (CHRM1) small molecule agonists, cell-based qHTS assay (AID 1963589); further: nearly all actives have a fitted effect of over 35% in size
Outline: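 Calcium flux read-out: kinetic fluorescence at 1 sec intervals after pin-tool compound addition to dye-loaded CHRM1-CHO cells (human M1). Agonist mode; 15 concentrations tested in triplicate independent runs.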

[16] = cAMP Responsive Elements (CRE) small molecule agonists, cell-based qHTS assay (AID 1963590)
Outline: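 Beta-lactamase reporter readout: LiveBLAzer B/G FRET substrate, 2 h at room temperature, added after 3 h compound treatment of CRE-bla HEK 293T cells at 37 C/5% CO2.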

[17] = molecular target: D(2) dopamine receptor (Homo sapiens) (UniProt P14416); experiment: Dopamine D2 receptor (DRD2) small molecule agonists, cell-based qHTS assay (AID 1963594); further: nearly all actives have a fitted effect of over 35% in size
Outline: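 cAMP accumulation in DRD2-HEK293 cells measured by HTRF after 1 h detection; compounds added 10 min before NKH477 (200nM […]) forskolin-analogue stimulation, 30 min at room temperature, with Ro20-1724 present at 0.1 mM final.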

[18] = molecular target: D(2) dopamine receptor (Homo sapiens) (UniProt P14416); experiment: Dopamine D2 receptor (DRD2) small molecule antagonists, cell-based qHTS assay (AID 1963595; active means well fitted inhibition curve with a large enough effect in the signal ratio in the repeat runs, with a control signal flat; the % refers to the signal ratio)
Outline: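 HEK293 cells stably expressing DRD2 were preincubated with 0.1 mM Ro20-1724, then with compound for 10 min at room temperature. Cells were stimulated with 200 nM NKH477 plus 12 nM quinpirole for 30 min, and cAMP was read by HTRF.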

[19] = molecular target: Beta-2 adrenergic receptor (Homo sapiens) (UniProt P07550); experiment: Adrenergic beta2 receptor (ADRB2) small molecule antagonists, cell-based qHTS assay (AID 1963592); further: series mostly up to about 92 µM; nearly all actives have a fitted effect of over 50% in size
Outline: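 Assay format: CHO-ADRB2 cells, 18-20hr seeding at 37C/5% CO2, then compound plus 1nM isoproterenol agonist mix for 0.5hr RT. Homogeneous time-resolved fluorescence cAMP detection after 1hr, expressed as 665/615 nm ratio.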

[20] = cAMP Responsive Elements (CRE) small molecule antagonists, cell-based qHTS assay (AID 1963591; active means well fitted inhibition curve with a large enough effect in the signal ratio in the repeat runs, not every such curve was filed as active; the % refers to the signal ratio)
Outline: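 HEK293T CRE-bla; 18 h preincubation; compound pin-transfer; NKH477 0.25 uM final, 3 h, 37 C; LiveBLAzer FRET substrate 2 h RT.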

Measured: Potency

Sequence of 5-hydroxytryptamine receptor 2A (Homo sapiens) (P28223 whole entry, looked up): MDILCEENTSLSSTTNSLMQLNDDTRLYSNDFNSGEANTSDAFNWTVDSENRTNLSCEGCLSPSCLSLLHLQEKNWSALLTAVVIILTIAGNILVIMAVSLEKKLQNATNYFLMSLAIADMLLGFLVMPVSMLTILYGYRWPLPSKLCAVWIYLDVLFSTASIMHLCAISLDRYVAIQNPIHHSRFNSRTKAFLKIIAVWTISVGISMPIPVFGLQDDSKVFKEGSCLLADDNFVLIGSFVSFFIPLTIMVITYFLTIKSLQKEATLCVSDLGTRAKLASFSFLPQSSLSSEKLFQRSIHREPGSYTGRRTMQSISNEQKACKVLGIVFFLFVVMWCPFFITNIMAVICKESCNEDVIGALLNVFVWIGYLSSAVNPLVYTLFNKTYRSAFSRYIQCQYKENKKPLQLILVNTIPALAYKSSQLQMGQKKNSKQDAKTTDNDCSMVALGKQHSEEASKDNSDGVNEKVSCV
Sequence of Beta-2 adrenergic receptor (Homo sapiens) (P07550 whole entry, looked up): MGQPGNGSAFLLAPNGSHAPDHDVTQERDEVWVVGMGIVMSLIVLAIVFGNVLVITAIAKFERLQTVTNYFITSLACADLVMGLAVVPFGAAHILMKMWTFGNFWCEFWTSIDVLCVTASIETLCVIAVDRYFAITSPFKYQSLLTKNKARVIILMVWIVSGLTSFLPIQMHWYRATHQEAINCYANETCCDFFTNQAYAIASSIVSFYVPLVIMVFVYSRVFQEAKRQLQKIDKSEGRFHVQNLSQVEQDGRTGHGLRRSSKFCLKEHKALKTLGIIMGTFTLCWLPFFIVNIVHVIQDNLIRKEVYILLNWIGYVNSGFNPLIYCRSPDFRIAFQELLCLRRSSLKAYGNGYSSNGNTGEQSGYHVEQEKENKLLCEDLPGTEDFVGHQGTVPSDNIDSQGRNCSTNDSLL
Sequence of Gonadotropin-releasing hormone receptor (Homo sapiens) (P30968 whole entry, looked up): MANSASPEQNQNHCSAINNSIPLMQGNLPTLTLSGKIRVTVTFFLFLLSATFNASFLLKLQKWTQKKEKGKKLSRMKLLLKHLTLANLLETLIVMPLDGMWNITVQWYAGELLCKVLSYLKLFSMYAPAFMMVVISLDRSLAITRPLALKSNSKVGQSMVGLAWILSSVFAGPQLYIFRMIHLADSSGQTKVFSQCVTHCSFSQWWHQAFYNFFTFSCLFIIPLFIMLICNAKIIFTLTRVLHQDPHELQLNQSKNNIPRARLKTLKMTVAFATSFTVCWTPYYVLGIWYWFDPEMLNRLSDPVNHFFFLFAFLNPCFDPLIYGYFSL
Sequence of D(2) dopamine receptor (Homo sapiens) (P14416 whole entry, looked up): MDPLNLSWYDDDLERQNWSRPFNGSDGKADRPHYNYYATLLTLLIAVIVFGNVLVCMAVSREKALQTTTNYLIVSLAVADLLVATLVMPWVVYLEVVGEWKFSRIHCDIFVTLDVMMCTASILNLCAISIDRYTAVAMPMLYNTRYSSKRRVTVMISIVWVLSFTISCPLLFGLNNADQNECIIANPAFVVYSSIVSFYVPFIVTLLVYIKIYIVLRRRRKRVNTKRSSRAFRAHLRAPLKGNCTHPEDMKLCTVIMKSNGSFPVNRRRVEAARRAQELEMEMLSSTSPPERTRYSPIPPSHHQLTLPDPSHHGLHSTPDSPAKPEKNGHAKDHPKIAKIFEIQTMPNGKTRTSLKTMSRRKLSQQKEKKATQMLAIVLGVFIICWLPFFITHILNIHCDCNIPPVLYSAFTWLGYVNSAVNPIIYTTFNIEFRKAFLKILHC
Sequence of KiSS-1 receptor (Homo sapiens) (Q969F8 whole entry, looked up): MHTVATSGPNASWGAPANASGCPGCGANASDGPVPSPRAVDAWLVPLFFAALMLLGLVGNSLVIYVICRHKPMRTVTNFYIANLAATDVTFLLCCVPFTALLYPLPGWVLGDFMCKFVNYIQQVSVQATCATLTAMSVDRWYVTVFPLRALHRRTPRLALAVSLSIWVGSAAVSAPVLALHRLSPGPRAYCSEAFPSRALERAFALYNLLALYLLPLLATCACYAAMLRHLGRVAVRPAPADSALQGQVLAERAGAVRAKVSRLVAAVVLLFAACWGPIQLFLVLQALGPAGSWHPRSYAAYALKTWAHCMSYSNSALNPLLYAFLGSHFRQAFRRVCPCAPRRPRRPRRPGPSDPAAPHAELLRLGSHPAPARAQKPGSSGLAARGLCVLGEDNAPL
Sequence of Muscarinic acetylcholine receptor M1 (Homo sapiens) (P11229 whole entry, looked up): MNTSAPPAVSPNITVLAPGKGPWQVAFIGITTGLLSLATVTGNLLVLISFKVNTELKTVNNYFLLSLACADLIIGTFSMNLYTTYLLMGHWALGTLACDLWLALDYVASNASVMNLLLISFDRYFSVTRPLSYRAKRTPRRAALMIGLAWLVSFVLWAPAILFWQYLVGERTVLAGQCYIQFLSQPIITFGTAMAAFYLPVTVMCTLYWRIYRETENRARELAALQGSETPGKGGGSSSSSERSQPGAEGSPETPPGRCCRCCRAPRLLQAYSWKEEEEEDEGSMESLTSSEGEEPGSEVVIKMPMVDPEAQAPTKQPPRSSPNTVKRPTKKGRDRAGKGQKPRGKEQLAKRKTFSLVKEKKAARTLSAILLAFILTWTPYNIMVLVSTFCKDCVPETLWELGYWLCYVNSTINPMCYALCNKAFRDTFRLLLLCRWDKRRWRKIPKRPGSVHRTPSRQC

CCOC(=O)c1cccnc1
inactive: [1] | [2] | [3] | [4] | [5] | [6] | [7] | [8] | [9] | [10] | [11] | [12] | [13] | [14] | [15] | [16] | [17] | [18]

CCOC(=O)CCC(=O)OCC
inactive: [1] | [2] | [3] | [4] | [5] | [6] | [7] | [8] | [9] | [10] | [11] | [12] | [13] | [14] | [15] | [16] | [19] | [17] | [18]

Cc1cc(CCCOc2c(C)cc(-c3noc(C(F)(F)F)n3)cc2C)on1
active: [2] 11.9 µM
inactive: [1] | [3] | [4] | [5] | [6] | [7] | [8] | [9] | [10] | [11] | [12] | [13] | [14] | [15] | [16] | [20] | [18]

O=C(O)c1cc(Cl)cc([N+](=O)[O-])c1Cl
inactive: [1] | [2] | [3] | [4] | [5] | [6] | [7] | [8] | [9] | [10] | [11] | [12] | [13] | [14] | [15] | [20] | [19] | [17] | [18]

C=CC(C)(C)O
inactive: [1] | [2] | [3] | [4] | [5] | [6] | [7] | [8] | [9] | [10] | [11] | [12] | [13] | [14] | [15] | [16] | [19] | [18]

Cn1c(=O)[nH]c2ncn(C)c2c1=O
inactive: [1] | [2] | [3] | [4] | [5] | [6] | [7] | [8] | [9] | [10] | [11] | [12] | [13] | [14] | [15] | [16] | [19] | [17] | [18]

CCOC(=O)Cc1cccc2ccccc12
inactive: [1] | [2] | [3] | [4] | [5] | [6] | [7] | [8] | [9] | [10] | [11] | [12] | [13] | [14] | [15] | [16] | [19] | [17] | [18]
